Holding throughout (experiment): NCI-60 one-dose screen, 48 h (100 = growth as untreated, 0 = no growth, -100 = all killed)
Holding throughout (details): 10 µM unless noted

The test system of assay [1] is NCI-H23 lung.
The subject of assay [2] is NCI-H226 lung.
Assay [3] relates to NCI-H322M lung.
In assay [4] the test system is HOP-62 NSCLC.
The test system of assay [5] is NCI-H460 lung.
The subject of assay [6] is HOP-92 NSCLC.
Assay [7] has as its system NCI-H522 lung.
The subject of assay [8] is A549/ATCC NSCLC.
Assay [9] deals with 786-0 renal.
Assay [10] concerns DU-145 prostate.
In assay [11] the test system is K-562 leukemia.
For assay [12], the system named is MALME-3M melanoma.
Assay [13] relates to MDA-MB-231 breast.
Assay [14] concerns RXF 393 renal.
For assay [15], the system named is SF-268 CNS.
The subject of assay [16] is SF-295 CNS.
Assay [17] deals with SF-539 CNS.
The test system of assay [18] is UACC-257 melanoma.
In assay [19] the test system is M14 melanoma.

Compounds without any hit were thinned out: in the full panel of roughly 83,000, 20% have a hit.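 Single-dose data. Exposure time 48 hours. Values below 10 considered active.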 Unmarked numbers belong to inactive results. The source made the active and inactive calls.

As to `Cc1cc(-c2ccc(N(C)C)cc2)c2sc(=O)[nH]c2n1`, the growth in assay [1] was 82.6%; in assay [2], 64.6%; in assay [3], 78.1%; in [4] it was 70.2%; in [5], 65.2%; in assay [6], 85.5%. Besides, the growth is 56.5% in [7]; 66% in assay [8]; 77.2% in assay [9]; 98.8% in assay [10]; 24.5% in [11]; 71.1% in assay [12]. The growth in [13] is 71.4%; in assay [14] it was 51.2%; in [15], 69.5%; in assay [16], 48.6%; in [17] it was 52.9%; in assay [18], 81.4%. The growth in [19] is 44.5%.
For `Clc1ccc2c(NCCCN3CCN(c4nc(N5CCOCC5)nc5ccccc45)CC3)ccnc2c1`, the growth in assay [1] is 73.8%; in assay [2], 75.7%; in assay [3] it was 30%; in assay [4] it was 42.6%; in assay [5], 4.92% (active); in [6], 12.2%. For the same compound, the growth in assay [7] is 13%; in [8] it was 24%; in [9], -36% (active); in [10] it was 27.1%; in assay [11], -46.2% (active); in assay [12], -82% (active). Besides, the growth in assay [13] is -34.5% (active); in assay [14] it was -76.6% (active); in assay [15], 46.7%; in assay [16], -46.7% (active); in assay [17], -82.7% (active); in assay [18], -68.3% (active). Further, the growth in assay [19] was -80.3% (active).
Turning to `COc1cccc(CCC2CCCN(c3cc(C)nc(N)n3)C2)c1` (configuration not stated), the growth in [1] was 22.1%; in [2], 55.9%; in [3], 40%; in [4], 59.4%; in assay [5], 14.3%; in assay [6], 23%. Also, the growth was 2.3% (active) in assay [7]; 29.1% in [8]; 19% in assay [9]; 25.9% in assay [10]; 10.9% in [11]; 55.2% in assay [12]. The growth in [13] was 22.7%; in assay [14] it was 22.3%; in assay [15], 42.6%; in assay [16] it was 14.7%; in [17], 10.1%; in assay [18], 44.5%. The growth in assay [19] was 6.51% (active).
For the compound `CS(=O)(=O)c1ccc(N/N=C/c2c(-c3ccc(S(C)(=O)=O)cc3)[nH]c3ccc(F)cc23)cc1`, the growth in [1] was 41.6%; in [2] it was 67.2%; in assay [3] it was 45%; in [4] it was 28.1%; in [5], 12.8%; in [6], 16.3%. Further, the growth in assay [7] was 27.6%; in assay [8], 44.7%; in [9], 15.9%; in [10] it was 39.9%; in [11], 10.5%; in assay [12] it was 10.7%. The growth in assay [13] was 29.6%; in assay [14] it was -10.9% (active); in assay [15] it was 39.3%; in [16], -52.8% (active); in assay [17], -19.8% (active); in assay [18], 14.1%. For the same compound, the growth in assay [19] is 32.9%.
With `CSc1nc2sc3cc(Cl)ccc3n2c(=N)c1C#N`, the growth in assay [1] is 82.2%; in assay [2], 57%; in assay [3], 107%; in assay [4], 119%; in [5] it was 92.7%; in assay [6], 77%. Moreover, the growth is 94.3% in assay [7]; 62.3% in [8]; 47.6% in assay [9]; 96.1% in [10]; 110% in [11]; 40.1% in [12]. The growth is 72.8% in [13]; -0.36% (active) in assay [14]; 47.3% in assay [15]; 26.1% in assay [16]; 70.2% in assay [17]; 45.7% in assay [18]. In addition, in [19], the growth is 82.4%.
Consider `CCCN1CCN(c2ccc3nc(-c4ccc5nc(-c6ccc(OCC)c(OCC)c6)[nH]c5c4)[nH]c3c2)CC1`, for which the growth in [1] is -53.3% (active); in assay [2], -58.2% (active); in assay [3], -18.7% (active); in assay [4], -64.9% (active); in assay [5], -80.3% (active); in assay [6], 40.5%. For the same compound, the growth in assay [7] was -44.8% (active); in assay [8], -50.2% (active); in [9], -89% (active); in assay [10], -64.1% (active); in assay [11], -5.53% (active); in assay [12], -82.4% (active). The growth in [13] is -80.2% (active); in assay [14], -92.3% (active); in assay [15], 15.8%; in assay [16] it was -63.2% (active); in assay [17] it was -87.9% (active); in [18] it was -29.7% (active). The growth in [19] is -65.7% (active).
Consider `N#Cc1cccc(-c2nc3ccccn3c2NCCN2CCOCC2)c1`, for which the growth is 98.6% in assay [1]; 93.6% in [2]; 87.1% in assay [3]; 72.5% in assay [4]; 98.8% in assay [5]; 93% in assay [6]. Moreover, the growth was 85.8% in [7]; 90.4% in [8]; 96.1% in assay [9]; 106% in assay [10]; 97.3% in [11]; 108% in assay [12]. The growth is 94.6% in assay [13]; 96.3% in assay [14]; 90.3% in [15]; 101% in assay [16]; 92.2% in assay [17]; 98.8% in assay [18]. For the same compound, the growth in assay [19] is 89.9%.
Regarding `CCOC(=O)c1c(C)[nH]c(C(=O)CCC(=O)OC)c1C`, the growth in [1] was 98.3%; in assay [2], 95.8%; in [3], 98.5%; in assay [4], 98.7%; in assay [5] it was 110%; in assay [6], 84.6%. In addition, the growth in [7] was 72.5%; in [8], 93.3%; in assay [9], 92.9%; in [10], 100%; in assay [11] it was 102%; in assay [12], 98.7%. Also, the growth in assay [13] was 115%; in [14], 112%; in assay [15], 98.3%; in assay [16] it was 91.8%; in [17], 100%; in [18], 112%. Besides, the growth in [19] was 97.5%.

The values are drawn from PubChem BioAssay (NCI).
